MPTP block: mitochondrial permeability transition pore inhibitors, primary screen, biochemical, isolated mouse mitochondria, absorbance. Ca2+ swelling absorbance, 30 min. inhibition, % at 10 µM. hit rate 1.4% among 360,000. AID 602449, 2012;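 active = inhibition of 50% or more, scaled per plate between neutral and stimulator controls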
Platelet DG rel: inhibitors of platelet dense granule secretion, primary screen, cell-based, MLPCN, human platelets; human platelet-rich plasma, SFLLRN dense granule ATP release, luminescence; inhibition, %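 (compounds screened at 7.5 µM in platelet-rich plasma)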; hit rate 0.22% among 300,000;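 active = mean replicate score, as percent of positive control, at or above 50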
HSF1 activator: HSF-1 activators, primary screen, NIH3T3-HGL cells, MG132 stress, luminescence, single point; activation, % at 9 µM; NIH3T3-HGL HSF-1 luciferase reporter, 8 h; 100% = twice DMSO control signal; hit rate 1.7% among 300,000;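 active = mean replicate activation of at least 50% with a set share of replicates each reaching 50%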
HSF1 inh: HSF1 inhibitors in luciferase reporter cells, primary screen, cell-based, NIH3T3, luminescence; NIH3T3-HGL HSE-luciferase, MG132-induced, luminescence 8 h; hits give low values; activity change, negative = inhibition, % at 7.5 µM (by protocol); hit rate 0.77% among 300,000;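 active = more than half of replicate wells show activity change below -50%, luminescence cut by over half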;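 note: luciferase reports HSF-1 transcriptional activity via heat shock element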
dFosB activator: activators of delta FosB homodimer, primary screen, biochemical, fluorescence polarization, TAMRA-CDK5 oligo, single point | hit rate 0.99% among 340,000 | purified delta FosB; percent of positive-control signal above neutral wells | activation, % at 25 µM | Protein FosB (Mus musculus), P13346 | AID 493131, 2011;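 active = mean activation above about 17%, with every replicate also reaching it, limit read from the data, passing the limit was not always enough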
Target sequence (P13346 whole entry, looked up): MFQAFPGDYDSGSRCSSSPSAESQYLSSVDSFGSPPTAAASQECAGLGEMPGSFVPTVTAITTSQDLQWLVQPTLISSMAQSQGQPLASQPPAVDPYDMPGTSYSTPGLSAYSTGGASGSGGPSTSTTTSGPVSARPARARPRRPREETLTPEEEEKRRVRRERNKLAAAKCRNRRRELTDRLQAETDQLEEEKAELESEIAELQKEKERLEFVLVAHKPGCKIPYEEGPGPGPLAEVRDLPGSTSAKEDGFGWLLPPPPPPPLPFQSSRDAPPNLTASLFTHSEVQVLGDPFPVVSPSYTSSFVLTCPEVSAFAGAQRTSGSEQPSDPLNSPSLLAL
HSP90 inh: HSP90 inhibitors, primary screen, cell lysate, luminescence | Heat shock protein HSP 90 (rabbit reticulocyte lysate; luciferase refolding) | Rabbit reticulocyte lysate, luciferase refolding luminescence, 3 h | inhibition, % at 5.6 µM | hit rate 0.91% among 290,000 | AID 1789, 2009;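 active = inhibition above the screen-wide mean plus 3 SD, computed separately per campaign, cut at about 16% in these data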;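 note: inhibitors lower the luminescence because luciferase stays unfolded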
HSP90 inh confirm: HSP90 inhibitors, confirmation, cell lysate, luminescence. shares compounds with HSP90 inh. rabbit reticulocyte lysate, luciferase refolding luminescence, 3 h. inhibition, % at 5.9 µM. hit rate 64% among 2,300; in the data active = inhibition above about 18%
FLuc counter: firefly luciferase inhibitors, HSP90 counter-screen, confirmation, artefact control for HSP90 inhibitor project, biochemical, luminescence, triplicate | shares compounds with HSP90 inh | purified native firefly luciferase | inhibition, % at 5.9 µM | hit rate 48% among 2,300 | AID 1847, 2009;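 active = inhibition above the mean inhibition of all tested sample wells plus 3 SD, cut at about 10% in these data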
Of the large screens only hits and unclear results are named; the others gave an inactive call (follow-up assays come after a bar, where shown). Hits are enriched below; roughly 4.9% of the tested compounds scored in any of these assays.

COc1ccc(/C=N\Nc2ccccc2[N+](=O)[O-])c(C(=O)O)c1OC	HSP90 inh 18.2 | HSP90 inh confirm inactive | FLuc counter inactive
OCCNC(=S)Nc1cc(Cl)cc(Cl)c1	HSP90 inh 18 | HSP90 inh confirm inactive | FLuc counter inactive
O=C(c1ccc(Cl)cc1)N1CCc2ccccc21	HSP90 inh 18.1 | HSP90 inh confirm inactive | FLuc counter inactive
Cc1ccc(C(=O)NCCSC(C)(C)C)cc1	HSP90 inh 19 | HSP90 inh confirm 31 | FLuc counter 24
Cc1ccc(SCC(=O)OCC(=O)N(C)CC(=O)Nc2ccccc2Cl)cc1	none (no result: HSP90 inh)
O=[N+]([O-])c1ccc(COn2nnc3ccccc32)cc1	none
CCOC(=O)CNC(=O)c1sc(NC(=O)c2cccc(F)c2)nc1C	HSP90 inh 32 | HSP90 inh confirm 32 | FLuc counter inactive
Cc1ccc(-c2cn3cccc(C)c3n2)cc1	HSF1 activator 78, HSP90 inh 18 | HSP90 inh confirm 29 | FLuc counter 28
CCCCNC(=O)C1(C)CCC(=O)N1CCCn1ccnc1 (configuration not stated)	none (no result: Platelet DG rel, HSF1 activator, HSF1 inh, dFosB activator, HSP90 inh)
Cc1ccc(S(=O)(=O)N2CCOCC2)cc1C(=O)NNC(=O)c1ccoc1C	none
COc1ccc(-c2nc3ccccc3[nH]2)cc1	HSP90 inh 20 | HSP90 inh confirm 47 | FLuc counter 33
CCCCN=C1NN=C(c2ccc3c(c2)OCCO3)CS1	HSP90 inh 51.6 | HSP90 inh confirm 42.3 | FLuc counter 35.0
O=C(O)c1cccc(NC(=S)NC(NC(=O)c2cccc([N+](=O)[O-])c2)C(Cl)(Cl)Cl)c1 (configuration not stated)	HSP90 inh 29.3 | HSP90 inh confirm 74.6 | FLuc counter inactive
COc1ccc(C(C(=O)NC(C)(C)C)N(C(=O)CCC(=O)Nc2cc(C)on2)c2ccc(C)c(C)c2)cc1 (configuration not stated)	none
O=C(N/N=C/c1ccc(-c2cccc(C(F)(F)F)c2)o1)c1ccccc1Br	none
Cc1nnc(SCC(=O)Nc2ncc3c(n2)CC(c2ccccc2)CC3=O)s1 (configuration not stated)	HSP90 inh 35 | HSP90 inh confirm inactive | FLuc counter inactive
COc1ccc(C(=O)Cn2c(C)nc([N+](=O)[O-])c2Br)cc1	HSF1 activator 172.2, HSP90 inh 22.4 | HSP90 inh confirm inactive | FLuc counter inactive
N/C(=N\OCc1ccc([N+](=O)[O-])cc1)c1ccccn1	Platelet DG rel 63, HSP90 inh 84 (no result: MPTP block) | HSP90 inh confirm 91 | FLuc counter 86
COCCCNC(=S)N1CCN(c2nc(-c3ccccc3)cs2)CC1	none
Cc1oc(-c2ccc(Cl)cc2)cc1C(=O)O	HSP90 inh 20 | HSP90 inh confirm 18 | FLuc counter inactive
COc1ccc(C(=O)C2CCCN(S(=O)(=O)c3ccc(C(C)=O)cc3)C2)c(C)c1 (configuration not stated)	none
CCCCn1nc(CC(=O)NCCN(CC)CC)c2ccccc2c1=O	none
Cc1ccc(C(=O)OCC(=O)Nc2ccc3c(c2)OCO3)c(O)c1	none (no result: Platelet DG rel, HSF1 activator, HSF1 inh, HSP90 inh)
COc1ccc(NC(=O)C2CCCO2)cc1 (configuration not stated)	none
O=C(Cn1nnc(-c2cccs2)n1)NCc1ccccc1	HSP90 inh 56 | HSP90 inh confirm inactive | FLuc counter inactive
CN(C)CCCN(C(=O)CCSc1ccccc1)c1nc2cc3c(cc2s1)OCO3	HSP90 inh 56.9 | HSP90 inh confirm inactive | FLuc counter inactive

Screening results as filed in PubChem BioAssay.
